According to PubChem BioAssay (NCATS):
Calls of active or inactive are those of the source. Calls follow the shape of the full dose curve.

target: Glucocorticoid receptor (Homo sapiens) (UniProt P04150); experiment: GR-EFC Redistribution (AID 451); details: CHO-K1 GR-EFC translocation, beta-gal luminescence, 2 h
Summary of the method: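 Translocation of GR-ED fusion to nuclear EA restores b-gal, read by luminescence after 1 h room-temperature detection. Engineered CHO-K1 biosensor cells, 1,000/well, exposed 2 h at 37 C to titrations up to 46 uM final.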
Potency is read from the fitted curve at half-maximal effect.

Glucocorticoid receptor (Homo sapiens), sequence (P04150 whole entry, looked up, the tested form may be a part): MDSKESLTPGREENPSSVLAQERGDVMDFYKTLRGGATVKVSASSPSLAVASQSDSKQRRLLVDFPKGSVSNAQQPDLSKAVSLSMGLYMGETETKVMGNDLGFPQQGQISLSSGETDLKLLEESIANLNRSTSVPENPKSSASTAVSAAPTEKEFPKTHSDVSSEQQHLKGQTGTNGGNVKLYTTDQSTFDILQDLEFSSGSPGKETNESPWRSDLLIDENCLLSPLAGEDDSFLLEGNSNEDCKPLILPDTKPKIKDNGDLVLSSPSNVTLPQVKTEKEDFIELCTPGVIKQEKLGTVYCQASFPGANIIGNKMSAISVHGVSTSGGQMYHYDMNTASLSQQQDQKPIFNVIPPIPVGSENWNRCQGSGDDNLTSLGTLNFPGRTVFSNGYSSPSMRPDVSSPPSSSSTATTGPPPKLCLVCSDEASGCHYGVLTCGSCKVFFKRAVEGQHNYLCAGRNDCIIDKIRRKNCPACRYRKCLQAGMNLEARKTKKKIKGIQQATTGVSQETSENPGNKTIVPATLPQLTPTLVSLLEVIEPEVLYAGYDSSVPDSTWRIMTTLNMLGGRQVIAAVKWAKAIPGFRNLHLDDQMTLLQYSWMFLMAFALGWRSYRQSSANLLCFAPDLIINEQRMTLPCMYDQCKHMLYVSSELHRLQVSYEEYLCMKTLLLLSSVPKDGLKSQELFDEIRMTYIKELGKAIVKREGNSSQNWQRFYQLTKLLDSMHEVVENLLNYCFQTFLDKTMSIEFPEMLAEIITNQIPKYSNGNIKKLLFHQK

Potency, inactive:
FC(F)(F)c1ccccc1-c1nccc(NCc2cccs2)n1 > 46 µM
CN1CCN(c2ncc3ncc(=O)n(C[C@H]4CCCO4)c3n2)CC1 > 46 µM
COCCn1c(=O)c(-c2cccc(C#N)c2)nc2cnc(Oc3ccccc3)nc21 > 46 µM
CS(=O)(=O)Nc1cccc(-c2ccc3ncnc(Nc4ccccc4)c3c2)c1 > 46 µM
c1ccc(CNc2ncnc3ccc(-c4cccnc4)cc23)cc1 > 46 µM
COc1ccc(-c2nc3cnc(N4CCN(C)CC4)nc3n(Cc3cccs3)c2=O)cc1 > 46 µM
COCCn1c(=O)cnc2cnc(Nc3cccc(OC)c3)nc21 > 46 µM
COCCn1c(=O)cnc2cnc(Nc3ccccc3)nc21 > 46 µM
CN1CCN(c2ncc3nc(-c4cc(F)cc(F)c4)c(=O)n(CCc4ccccc4)c3n2)CC1 > 46 µM
O=c1c(-c2ccc(Cl)cc2)nc2cnc(N3CCNCC3)nc2n1Cc1cccs1 > 46 µM
O=c1c(-c2ccc(F)cc2)nc2cnc(N3CCNCC3)nc2n1C1CC1 > 46 µM
COc1ccc(-n2c(=O)c(-c3ccc(Cl)cc3)nc3cnc(N4CCNCC4)nc32)cc1 > 46 µM
COCCNc1ncnc2ccc(-c3cccc(OC)c3)cc12 > 46 µM
O=c1c(-c2ccc(Cl)cc2)nc2cnc(N3CCOCC3)nc2n1-c1ccccc1 > 46 µM
CN(C)c1ncc2nc(-c3ccc(F)cc3)c(=O)n(Cc3ccc(F)cc3)c2n1 > 46 µM
COc1ccc(-c2nc3cnc(Oc4ccccc4)nc3n(CCC#N)c2=O)cc1 > 46 µM
COc1cccc(Nc2ncc3nc(CCc4ccccc4)c(=O)n(C)c3n2)c1 > 46 µM
Cc1nc2cncnc2n(C2CC2)c1=O > 46 µM
COc1ccc2[nH]cc(CCNc3ncnc4ccc(-c5cccnc5)cc34)c2c1 > 46 µM
Cn1c(=O)c(-c2ccc(Cl)cc2)nc2cnc(N3CCOCC3)nc21 > 46 µM
CN(C)c1ncc2nc(-c3ccccc3)c(=O)n(Cc3ccc(F)cc3)c2n1 > 46 µM
COc1ccc(Oc2ncc3nc(-c4ccc(Cl)cc4)c(=O)n(C[C@H]4CCCO4)c3n2)cc1 > 46 µM
COc1ncc2nc(-c3ccc(F)cc3)c(=O)n(C)c2n1 > 46 µM
CN1CCN(c2ncc3nc(-c4cc(F)cc(F)c4)c(=O)n(Cc4cccs4)c3n2)CC1 > 46 µM
CCNc1ncc2nc(-c3ccccc3)c(=O)n(Cc3cccs3)c2n1 > 46 µM
CN1CCN(c2ncc3nc(-c4ccc(Cl)cc4)c(=O)n(-c4ccccc4)c3n2)CC1 > 46 µM
CN1CCN(c2ncc3nc(-c4ccc(F)cc4)c(=O)n(Cc4cccs4)c3n2)CC1 > 46 µM
CNc1nc(-c2ccccc2CN(C)C)nc2ccccc12 > 46 µM
COCCNc1ncnc2ccc(-c3cccnc3)cc12 > 46 µM
COc1cccc(Cn2c(=O)c(-c3cccc(C#N)c3)nc3cnc(N4CCN(C)CC4)nc32)c1 > 46 µM
COc1cccc(Cn2c(=O)c(-c3cc(F)cc(F)c3)nc3cnc(N(C)C)nc32)c1 > 46 µM
COc1cccc(Cn2c(=O)c(-c3cc(F)cc(F)c3)nc3cnc(N4CCN(C)CC4)nc32)c1 > 46 µM
COc1cccc(Nc2ncc3nc(C)c(=O)n(Cc4cccs4)c3n2)c1 > 46 µM
CN1CCN(c2cc(-c3ccoc3)ncn2)CC1 > 46 µM
CN(C)c1ncnc2ccc(-c3ccoc3)cc12 > 46 µM
CCNc1ncc2nc(-c3cn(C)c4ccccc34)c(=O)n(Cc3cccc(OC)c3)c2n1 > 46 µM
COc1ccc(-c2nc3cnc(Oc4cccc(Cl)c4)nc3n(C3CC3)c2=O)cc1 > 46 µM
COc1ncc2nc(-c3cccs3)c(=O)n(CCc3ccccc3)c2n1 > 46 µM
